The whole screen tested about 5,500 compounds, of which about 2,000 (36%) were called active. Roughly 18% stayed inconclusive and do not appear here. Rule as the data show it: active = normalized growth mostly below about 0.91 (no sharp cut-off); inconclusive = no clear call, values can overlap the other calls; inactive = mostly above about 0.92. This is one part of the list.
Test: chemical genetic growth profiling, strain panel (AID 1159580);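 also: tested at 20 µM; growth read once vehicle control cultures reached saturation at 30 °C; 1 = growth at the plate median or of vehicle wells; lower values mean less growth of the strain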
Conditions: growth OD

Measured: normalized growth

CCOC(=O)C1=C[C@]2(CC)CCCN3CCc4c(n1c1ccccc41)[C@@H]32
active: S. cerevisiae deletion strains, locus YNL307C, strain MCK1, hits give low values 0.879 | S. cerevisiae deletion strains, locus YOR184W, strain ser1, hits give low values 0.859
inactive: S. cerevisiae deletion strains, locus YKL009W, strain mrt4, hits give low values 0.964 | S. cerevisiae deletion strains, locus YKL068W, hits give low values 0.988 | S. cerevisiae deletion strains, locus YKL085W, strain MDH1 (second series), hits give low values 0.992 | S. cerevisiae deletion strains, locus YKL085W, strain MDH1, hits give low values 0.992 | S. cerevisiae deletion strains, locus YKL160W, strain elf1, hits give low values 1.03 | S. cerevisiae deletion strains, locus YKL190W, strain CNB1, hits give low values 0.982 | S. cerevisiae deletion strains, locus YKR001C, strain vps1, hits give low values 0.933 | S. cerevisiae deletion strains, locus YKR026C, strain gcn3, hits give low values 1.01 | S. cerevisiae deletion strains, locus YKR091W, strain srl3, hits give low values 1.01 | S. cerevisiae deletion strains, locus YLL001W, strain dnm1, hits give low values 1.03 | S. cerevisiae deletion strains, locus YLL026W, hits give low values 1.02 | S. cerevisiae deletion strains, locus YLL041C, strain sdh2, hits give low values 1.02 | S. cerevisiae deletion strains, locus YLR027C, strain aat2, hits give low values 1.02 | S. cerevisiae deletion strains, locus YLR039C, strain RIC1, hits give low values 0.924 | S. cerevisiae deletion strains, locus YLR058C, strain SHM2, hits give low values 0.963 | S. cerevisiae deletion strains, locus YLR102C, strain apc9, hits give low values 0.969 | S. cerevisiae deletion strains, locus YLR113W, strain HOG1, hits give low values 1.01 | S. cerevisiae deletion strains, locus YLR221C, strain rsa3, hits give low values 1.02 | S. cerevisiae deletion strains, locus YLR258W, strain gsy2, hits give low values 1.02 | S. cerevisiae deletion strains, locus YLR262C, strain YPT6 (second series), hits give low values 0.996 | S. cerevisiae deletion strains, locus YLR262C, strain YPT6, hits give low values 0.852 | S. cerevisiae deletion strains, locus YLR268W, strain sec22, hits give low values 0.923 | S. cerevisiae deletion strains, locus YLR320W, strain mms22, hits give low values 0.986 | S. cerevisiae deletion strains, locus YLR330W, strain CHS5, hits give low values 0.992 | S. cerevisiae deletion strains, locus YLR342W, strain FKS1 (second series), hits give low values 0.928 | S. cerevisiae deletion strains, locus YLR342W, strain FKS1, hits give low values 1.01 | S. cerevisiae deletion strains, locus YLR357W, strain rsc2, hits give low values 1.07 | S. cerevisiae deletion strains, locus YLR370C, strain arc18, hits give low values 1.02 | S. cerevisiae deletion strains, locus YLR371W, strain rom2, hits give low values 0.985 | S. cerevisiae deletion strains, locus YLR384C, strain iki3, hits give low values 1.04 | S. cerevisiae deletion strains, locus YLR418C, strain cdc73, hits give low values 0.915 | S. cerevisiae deletion strains, locus YML016C, strain PPZ1, hits give low values 0.985 | S. cerevisiae deletion strains, locus YML032C, strain rad52, hits give low values 0.95 | S. cerevisiae deletion strains, locus YML120C, strain ndi1, hits give low values 1.01 | S. cerevisiae deletion strains, locus YML124C, strain tub3, hits give low values 0.979 | S. cerevisiae deletion strains, locus YMR058W, strain fet3, hits give low values 1.02 | S. cerevisiae deletion strains, locus YMR078C, strain ctf18, hits give low values 0.977 | S. cerevisiae deletion strains, locus YMR125W, strain sto1, hits give low values 1.02 | S. cerevisiae deletion strains, locus YMR129W, hits give low values 1.02 | S. cerevisiae deletion strains, locus YMR205C, strain PFK2, hits give low values 0.995 | S. cerevisiae deletion strains, locus YMR223W, strain ubp8, hits give low values 0.961 | S. cerevisiae deletion strains, locus YMR231W, strain pep5, hits give low values 1.02 | S. cerevisiae deletion strains, locus YMR263W, strain SAP30, hits give low values 0.987 | S. cerevisiae deletion strains, locus YMR307W, strain GAS1, hits give low values 1.01 | S. cerevisiae deletion strains, locus YNL067W, strain RPL9B, hits give low values 0.949 | S. cerevisiae deletion strains, locus YNL071W, strain lat1, hits give low values 1.01 | S. cerevisiae deletion strains, locus YNL128W, strain TEP1, hits give low values 0.988 | S. cerevisiae deletion strains, locus YNL183C, strain NPR1, hits give low values 0.947 | S. cerevisiae deletion strains, locus YNL209W, strain ssb2, hits give low values 1.05 | S. cerevisiae deletion strains, locus YNL233W, strain BNI4, hits give low values 0.931 | S. cerevisiae deletion strains, locus YNL248C, strain rpa49, hits give low values 1.05 | S. cerevisiae deletion strains, locus YNL250W, strain rad50, hits give low values 0.978 | S. cerevisiae deletion strains, locus YNL271C, strain bni1, hits give low values 0.981 | S. cerevisiae deletion strains, locus YNL298W, strain CLA4, hits give low values 0.98 | S. cerevisiae deletion strains, locus YNL322C, strain KRE1 (second series), hits give low values 1.02 | S. cerevisiae deletion strains, locus YNL322C, strain KRE1, hits give low values 0.986 | S. cerevisiae deletion strains, locus YNR049C, strain mso1, hits give low values 1.02 | S. cerevisiae deletion strains, locus YNR052C, strain pop2, hits give low values 0.979 | S. cerevisiae deletion strains, locus YOL006C, strain TOP1, hits give low values 0.803 | S. cerevisiae deletion strains, locus YOL012C, strain htz1 0.935 | S. cerevisiae deletion strains, locus YOL147C, strain pex11, hits give low values 0.984 | S. cerevisiae deletion strains, locus YOR001W, strain rrp6, hits give low values 1.02 | S. cerevisiae deletion strains, locus YOR061W, strain CKA2, hits give low values 0.964 | S. cerevisiae deletion strains, locus YOR069W, strain VPS5, hits give low values 0.986 | S. cerevisiae deletion strains, locus YOR070C, strain gyp1, hits give low values 1.01 | S. cerevisiae deletion strains, locus YOR080W, strain dia2, hits give low values 1.03 | S. cerevisiae deletion strains, locus YOR083W, strain WHI5, hits give low values 1.01 | S. cerevisiae deletion strains, locus YOR106W, strain vam3, hits give low values 1.04 | S. cerevisiae deletion strains, locus YOR136W, strain idh2, hits give low values 0.978 | S. cerevisiae deletion strains, locus YOR144C, strain elg1, hits give low values 0.994 | S. cerevisiae deletion strains, locus YOR231W, strain MKK1, hits give low values 1.02 | S. cerevisiae deletion strains, locus YOR265W, strain rbl2, hits give low values 1.02 | S. cerevisiae deletion strains, locus YOR270C, strain vph1, hits give low values 0.957 | S. cerevisiae deletion strains, locus YOR290C, strain snf2, hits give low values 1.01 | S. cerevisiae deletion strains, locus YOR316C, strain cot1, hits give low values 0.974 | S. cerevisiae deletion strains, locus YPL051W, strain arl3, hits give low values 1.01 | S. cerevisiae deletion strains, locus YPL055C, strain LGE1, hits give low values 0.887 | S. cerevisiae deletion strains, locus YPL078C, strain atp4, hits give low values 1.01 | S. cerevisiae deletion strains, locus YPL106C, strain sse1, hits give low values 1.03 | S. cerevisiae deletion strains, locus YPL240C, strain hsp82, hits give low values 1.04 | S. cerevisiae deletion strains, locus YPL256C, strain CLN2, hits give low values 0.999 | S. cerevisiae deletion strains, locus YPR119W, strain clb2, hits give low values 0.986 | S. cerevisiae deletion strains, locus YPR141C, strain kar3, hits give low values 0.986 | S. cerevisiae deletion strains, locus YPR163C, strain tif3, hits give low values 0.936 | S. cerevisiae deletion strains, locus YPR167C, strain met16, hits give low values 0.989 | S. cerevisiae deletion strains, strain wtn01, hits give low values 0.993 | S. cerevisiae strains, strain wild type, hits give low values 0.974
